Data on eleven compounds can be found in PubChem BioAssay.

Calls of active or inactive are those of the source.

Test [1] has as its system Plasmodium falciparum Sir2 (PF13_0152, Sir2A). Put plainly: Plasmodium falciparum Sir2A binding compounds – biochemical, small-molecule microarray, 635 nm fluorescence, primary screen (AID 1098).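 Note: score merges spot fluorescence intensity with its signal-to-noise ratio.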 As to conditions: fluorescence 635 nm, higher = more signal.
Test [2] is described as follows: probe aDKK1 binding to arrayed compounds – biochemical, biotinylated probe, 635/667 nm fluorescence, primary screen (AID 1099).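 Note: score merges 667nm spot fluorescence with signal to noise across triplicate slides; reference of the scale not given here.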 The settings on record: small-molecule microarray, higher = more signal.
Test [3] is described as follows: probe aCHRDL2 binding to arrayed compounds – biochemical, biotinylated probe, 635/667 nm fluorescence, primary screen (AID 1100). The settings on record: small-molecule microarray, higher = more signal.
Test [4] in a line: change in splice reporter luminescence, either direction, cell-based, HEK293, spliceosome inhibition project, primary screen (AID 1101).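 Note: HEK293 cells carrying a splicing-competent luciferase reporter gene; test concentration not given here.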 The settings on record: HEK293 splicing luciferase reporter, 24 h, higher = more signal, called active from +8 up or from −8 down. In general terms: In a reporter assay the amount or activity of a reporter protein is the signal.
The target in test [5] is Fibroblast growth factor 10 (Homo sapiens) (UniProt O15520). Put plainly: compounds binding fibroblast growth factor 10 – biochemical, small-molecule microarray, 635 nm fluorescence, primary screen (AID 1102). As to conditions: FGF10 binding, fluorescence 635 nm, higher = more signal.
Fibroblast growth factor 10 (Homo sapiens), sequence (O15520 whole entry, looked up): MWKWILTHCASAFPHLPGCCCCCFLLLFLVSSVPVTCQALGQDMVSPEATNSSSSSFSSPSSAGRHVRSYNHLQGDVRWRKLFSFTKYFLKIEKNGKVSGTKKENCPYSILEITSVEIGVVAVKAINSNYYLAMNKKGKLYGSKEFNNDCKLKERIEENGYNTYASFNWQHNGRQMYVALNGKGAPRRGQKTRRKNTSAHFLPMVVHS
In test [6] the test system is glycogen synthase kinase-3 (GSK3A per assay name; protocol says GSK3B). Put plainly: compounds binding glycogen synthase kinase-3 – biochemical, small-molecule microarray, 635 nm fluorescence, GSK3A, primary screen (AID 1103). Note: the record names both GSK3A and GSK3B. The settings on record: fluorescence 635 nm, higher = more signal.
Test [7] addresses Epidermal growth factor receptor (Homo sapiens) (UniProt P00533). Put plainly: compounds binding epidermal growth factor receptor – biochemical, small-molecule microarray, 635 nm fluorescence, primary screen (AID 1104).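 Note: score merges 667 nm emission intensity with spot signal to noise over triplicate slides.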 The settings on record: EGFR binding, higher = more signal.
Test [8] addresses Follistatin-related protein 3 (Homo sapiens) (UniProt O95633). Put plainly: compounds binding follistatin-related protein 3 – biochemical, small-molecule microarray, 635 nm fluorescence, primary screen (AID 1105).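 Note: score merges emission near 667 nm and signal to noise per printed spot across three slides.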 The settings on record: FSTL3 binding, higher = more signal.
Test [9] deals with Dickkopf-related protein 1 (Homo sapiens) (UniProt O94907). Put plainly: small molecules binding DKK1 protein – biochemical, small-molecule microarray, 635 nm fluorescence scan, primary screen (AID 1106).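 Note: score merges emission near 667 nm with signal to noise over three replicate slides.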 The settings on record: higher = more signal.
Dickkopf-related protein 1 (Homo sapiens), sequence (O94907 whole entry, looked up): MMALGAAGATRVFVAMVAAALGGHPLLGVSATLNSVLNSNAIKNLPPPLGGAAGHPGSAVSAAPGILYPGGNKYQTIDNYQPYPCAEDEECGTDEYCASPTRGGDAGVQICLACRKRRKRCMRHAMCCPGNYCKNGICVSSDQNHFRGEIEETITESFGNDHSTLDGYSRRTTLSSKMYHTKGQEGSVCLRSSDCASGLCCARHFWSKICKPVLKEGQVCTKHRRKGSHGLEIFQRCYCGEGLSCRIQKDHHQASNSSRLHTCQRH
The test system of test [10] is Inhibin beta A chain (activin A). Put plainly: small molecules binding activin A – biochemical, small-molecule microarray, 635 nm fluorescence scan, primary screen (AID 1107).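 Note: mouse activin A protein probed at 4.33 µg/mL on printed slides; score merges bound-protein fluorescence near 667 nm with spot signal-to-noise.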 The settings on record: INHBA, higher = more signal.

Epidermal growth factor receptor (Homo sapiens), sequence (P00533 whole entry, looked up): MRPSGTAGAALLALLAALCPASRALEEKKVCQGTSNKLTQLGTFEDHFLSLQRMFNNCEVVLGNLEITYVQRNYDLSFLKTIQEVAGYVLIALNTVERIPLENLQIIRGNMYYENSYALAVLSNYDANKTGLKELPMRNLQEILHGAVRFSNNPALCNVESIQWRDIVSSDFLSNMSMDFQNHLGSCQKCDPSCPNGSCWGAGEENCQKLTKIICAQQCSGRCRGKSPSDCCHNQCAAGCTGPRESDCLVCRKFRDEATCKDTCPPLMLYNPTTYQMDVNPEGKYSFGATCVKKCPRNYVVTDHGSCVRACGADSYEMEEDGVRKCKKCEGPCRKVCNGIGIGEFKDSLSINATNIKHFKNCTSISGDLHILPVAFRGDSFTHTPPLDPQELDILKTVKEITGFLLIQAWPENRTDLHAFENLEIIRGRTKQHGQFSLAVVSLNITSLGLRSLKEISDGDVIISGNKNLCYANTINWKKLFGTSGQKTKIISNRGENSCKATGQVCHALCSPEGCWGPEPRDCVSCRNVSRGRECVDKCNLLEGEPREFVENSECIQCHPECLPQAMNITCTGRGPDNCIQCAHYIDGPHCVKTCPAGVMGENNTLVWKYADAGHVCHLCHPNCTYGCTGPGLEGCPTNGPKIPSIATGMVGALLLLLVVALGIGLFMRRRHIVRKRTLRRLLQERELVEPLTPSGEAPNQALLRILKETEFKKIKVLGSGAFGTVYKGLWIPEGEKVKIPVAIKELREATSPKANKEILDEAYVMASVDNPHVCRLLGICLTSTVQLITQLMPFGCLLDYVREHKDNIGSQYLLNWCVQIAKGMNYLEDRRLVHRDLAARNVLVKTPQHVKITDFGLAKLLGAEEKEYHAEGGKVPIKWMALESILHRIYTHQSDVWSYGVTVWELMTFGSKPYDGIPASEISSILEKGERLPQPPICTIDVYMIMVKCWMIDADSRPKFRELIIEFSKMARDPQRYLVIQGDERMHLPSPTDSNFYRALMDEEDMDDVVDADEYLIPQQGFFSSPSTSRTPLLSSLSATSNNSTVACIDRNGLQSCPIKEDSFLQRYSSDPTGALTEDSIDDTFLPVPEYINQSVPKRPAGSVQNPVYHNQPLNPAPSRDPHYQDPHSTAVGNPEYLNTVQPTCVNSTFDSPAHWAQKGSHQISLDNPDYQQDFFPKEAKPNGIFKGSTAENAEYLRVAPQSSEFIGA
Follistatin-related protein 3 (Homo sapiens), sequence (O95633 whole entry, looked up): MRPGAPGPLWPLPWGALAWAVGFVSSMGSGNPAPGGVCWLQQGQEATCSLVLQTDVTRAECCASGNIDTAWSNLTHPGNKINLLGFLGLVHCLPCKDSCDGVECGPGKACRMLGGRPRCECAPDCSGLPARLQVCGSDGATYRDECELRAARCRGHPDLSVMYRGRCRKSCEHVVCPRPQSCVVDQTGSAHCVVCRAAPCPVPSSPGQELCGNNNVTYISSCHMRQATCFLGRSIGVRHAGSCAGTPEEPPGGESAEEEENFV

As for `O=C1NC(=O)C2C1C=CC(C(O)c1ccc(F)cc1)N2Nc1ccccn1` (stereo not given), the composite z-score is 1.06 in test [1]; -0.118 in test [2]; 0.243 in test [3]; 0.138 in test [5]; -0.371 in [6]; 0.255 in test [7]. The figures for the composite z-score in [8], in [9] and in test [10] were -0.0918, 0.297 and 0.877, respectively. For the same compound, in test [4], the z-score was 1.23 (inactive).

With `CC(C)(C)OC(=O)CC[C@]1(C(=O)N2CCOCC2)N=C(c2ccc(OCCCO)cc2)O[C@H]1c1ccccc1CN=[N+]=[N-]`, the composite z-score was 1.61 in test [1]; 0.528 in test [2]; 0.885 in [3]; 1.4 in test [5]; 1.32 in test [6]; -0.0261 in test [7]. The composite z-score was 1.08 in test [8], -0.0465 in [9] and 0.543 in test [10]. Besides, the z-score in test [4] is -0.371 (inactive).

With `CC(C)c1ccc(NN2C(C(O)C(C)C)C=CC3C(=O)N(c4ccccc4)C(=O)C32)cc1` (stereo not given), the composite z-score in [1] amounted to 1.06; in test [2] it was 1.26; in [3], 1.14; in test [5], 0.651; in test [6] it was 1.31; in test [7], 0.389. The composite z-score in [8] is 0.926; in test [9] it was -0.103; in test [10] it was 0.496. Besides, the z-score in test [4] is 0.437 (inactive).

As for `CN(C)CCCC[C@@H]1NC(=O)[C@H]2C[C@@H](C(=O)O)[C@@H](c3cccc(OCCO)c3)N2C1=O`, the composite z-score in [1] is 1.67; in test [2], 0.696; in [3], 0.555; in [5], 0.702; in test [6], 1.14; in [7] it was 0.258. For the same compound, the composite z-score was found to be 0.666 in [8], 0.969 in [9] and 0.658 in test [10]. Also, the z-score in test [4] was -0.348 (inactive).

`C=CCOC(=O)[C@H]1[C@@H]2C(=O)O[C@@H](c3ccccc3)[C@@H](c3ccccc3)N2[C@@H](c2ccc(OCCOC(=O)[C@@H]3C[C@@H]4C(=O)N[C@@H](CC(C)C)C(=O)N4[C@@H]3c3ccc(O)cc3)cc2)[C@]12C(=O)Nc1ccc(I)cc12`: the composite z-score was 1.09 in test [1]; 0.0615 in test [2]; -0.0756 in [3]; 0.649 in test [5]; 1.13 in [6]; 0.993 in test [7]. Moreover, the composite z-score is 0.644 in test [8], 0.928 in test [9] and -0.0053 in test [10]. The z-score in [4] was -1.41 (inactive).

`COCCOC(=O)N1C(=O)[C@@]2(c3cc(C#CC4=CCCCC4)ccc31)[C@H](c1ccc(OCCO)cc1)N1[C@H](c3ccccc3)[C@H](c3ccccc3)OC(=O)[C@H]1[C@@H]2C(=O)N1CCCCCCC1`: the composite z-score was 0.959 in test [1]; 1.43 in test [2]; 1.16 in test [3]; 1.02 in [5]; 1.33 in [6]; 0.513 in test [7]. Moreover, the values for the composite z-score in test [8], in [9] and in test [10] were 1.46, 1.01 and 1.7, respectively. Further, the z-score in test [4] was -1.07 (inactive).

Consider `CC(C)C[C@@H]1NC(=O)[C@H]2C[C@@H](C(=O)NCCCCCNC(=O)CS)[C@@H](c3ccc(O)cc3)N2C1=O`, for which the composite z-score was 1.56 in test [1]; -0.0363 in test [2]; 0.203 in test [3]; 1.08 in test [5]; 1.33 in [6]; 0.521 in [7]. For the same compound, the composite z-score was 0.848 in test [8], 1.01 in test [9] and 0.0563 in test [10]. In addition, the z-score in [4] is 0.0983 (inactive).

On to `COc1cc2c(cc1O)C(C1CC1)N(Cc1ccc([N+](=O)[O-])o1)CC2` (stereo not given), for which the composite z-score in test [1] is 1.53; in [2] it was 0.158; in [3], 0.391; in test [5], 0.839; in test [6] it was 0.812; in [7], 0.117. Moreover, the composite z-score in test [8] is 0.228; in test [9], -0.327; in [10] it was 0.822. The z-score in [4] was -0.28 (inactive).

Consider `C=CC[C@]1(C(=O)NCCCOC)N=C(c2ccc(OCCCO)cc2)O[C@H]1c1ccccc1`, for which the composite z-score in [1] was 1.08; in test [2], 0.107; in [3], 1.05; in test [5], -0.418; in test [6] it was 0.94; in [7], -1.69. The values for the composite z-score in [8], in [9] and in test [10] were -0.0778, -1.13 and -0.112, respectively. Further, the z-score in test [4] was -0.318 (inactive).

Consider `C[N+](C)(C)CCCC[C@@H]1NC(=O)[C@H]2C[C@@H](C(=O)NCCCCCNC(=O)CS)[C@@H](c3ccc(O)cc3)N2C1=O`, for which the composite z-score was 1.43 in [1]; -0.0443 in [2]; 0.161 in test [3]; 0.499 in test [5]; 0.57 in [6]; 0.0872 in test [7]. Besides, the composite z-score in [8] is -0.0399; in test [9], 0.312; in [10] it was 0.425. For the same compound, the z-score in test [4] was -0.744 (inactive).

Consider `COC(=O)[C@@]1(Cc2ccc(OC)cc2)[C@@H]2[C@@H](CC(=O)[C@H]2CC(=O)C(=O)N2CCCC2)CN1C(=O)c1ccccc1`, for which the composite z-score is 1.66 in test [1]; 2.76 in [2]; 1.21 in [3]; 1.44 in test [5]; 1.07 in test [6]; 0.725 in test [7]. The composite z-score was 0.868 in test [8], 0.823 in [9] and 0.846 in test [10]. The z-score in test [4] is -2.69 (inactive).
